Source: PubChem BioAssay AID624305 (National Center for Advancing Translational Sciences (NCATS), 2012)
Results filed as inconclusive are left out. Activity calls are given as the source filed them. The call rests on the fitted dose curve; in most records, active means well fitted activation curve with a large enough effect; inconclusive means small, poorly fitted or top-dose-only effect; inactive means no such curve, though single readings can be large or run the other way.

Assay: qHTS assay for re-activators of p53 using a Luc reporter: Hit Validation; further: nearly all actives have a fitted effect of over 75% in size; on activation: 0% is about no effect
Conditions: p53-responsive luciferase reporter cells, luminescence, H1299 line expressing heat-sensitive Ala138Val p53; series mostly up to 46.1 µM
Summary of the method: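 Hit confirmation with a 1:5 dilution series, at 37 deg C for 24 hrs, in H1299 cells co-expressing temperature-sensitive p53-A138V and p53-responsive luciferase. Nocodazole served as control; luminescence read after 10 min with detection reagent.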
Potency means the concentration at half of the fitted maximal effect.

SMILES	Potency	activation
COc1ccc2oc(C(=O)Nc3nnc(C)s3)c(C)c2c1	1840 nM (active)	–
CCCCC(=O)Nc1cccc(NC(=S)NC(=O)Cc2ccccc2)c1	inactive	–
O=C(/C=C/c1ccco1)Nc1ccc2nn(-c3ccccc3)nc2c1	inactive	–
OC(COc1ccc2cc(Br)ccc2c1)CN1CCCC1 (configuration not stated)	inactive	–
COc1ccc(-c2coc3cc(O[C@@H]4O[C@H](CO)[C@@H](O)[C@H](O)[C@H]4O)ccc3c2=O)cc1	2910 nM (active)	–
O=C(CSc1nc2ccccc2c(=O)[nH]1)c1ccc(O)c(O)c1	inactive	–
O=c1c2ccccc2oc2ccc(-c3ccc4cc[nH]c4c3)cc12	411 nM (active)	–
c1ccc(-c2cn3c(n2)-c2ccccc2C3)cc1	206 nM (active)	–
CC1CCCN(C(=O)CN2C(=O)c3ccccc3S2(=O)=O)C1 (configuration not stated)	23100 nM (active)	–
Cc1cccc(NC(=O)/C=C/c2ccc(Cl)cc2)n1	2310 nM (active)	–
Cc1cccc(NC(=O)c2ccccn2)c1C	14600 nM (active)	–
Cc1cccc2nc(CSC(=N)N)c(Br)n12	–	3.7% [at 9.22 µM] (inactive)
COc1ccc2cc(C3(C)NC(=O)N(CC(=O)Nc4c(C)n(C)n(-c5ccccc5)c4=O)C3=O)ccc2c1 (configuration not stated)	inactive	–
CC12CCC(C(=O)N(CSC(=S)N/N=C\c3ccccc3O)C1=O)C2(C)C (configuration not stated)	inactive	–
CCOc1ccc(NC(=O)/C=C/c2ccccc2)c([N+](=O)[O-])c1	5170 nM (active)	–
Cc1ccc(NC2=C(Cl)C(=O)c3ccccc3C2=O)cc1	inactive	–
COc1ccc(-c2csc(NCc3ccco3)n2)cc1C	18400 nM (active)	–
